This is one part of the list. No count for the full screen is at hand.
Target: furin, P09958
Test: furin cleavage Z-score vs untreated control; higher = more cleavage, active = 3.5 or more, inactive = 1 or less, 8 variable residues between constant flanks
In short: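 Cleavage by purified furin was measured on 8-mer peptides fused to a cDNA oligonucleotide and held on magnetic beads by their N-terminus. Reactions (0.01 ml, 1:10 enzyme:substrate) ran 7.5, 15 or 30 min in 50 mM HEPES pH 7.5 with CaCl2 and NaCl. Released DNA was adapter-tagged by PCR and sequenced, with read counts giving abundance. Log counts versus furin-free reactions were lowess-adjusted and scaled by median absolute deviation to give the cleavage Z-score.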

Chain of furin, P09958 (P09958 whole entry): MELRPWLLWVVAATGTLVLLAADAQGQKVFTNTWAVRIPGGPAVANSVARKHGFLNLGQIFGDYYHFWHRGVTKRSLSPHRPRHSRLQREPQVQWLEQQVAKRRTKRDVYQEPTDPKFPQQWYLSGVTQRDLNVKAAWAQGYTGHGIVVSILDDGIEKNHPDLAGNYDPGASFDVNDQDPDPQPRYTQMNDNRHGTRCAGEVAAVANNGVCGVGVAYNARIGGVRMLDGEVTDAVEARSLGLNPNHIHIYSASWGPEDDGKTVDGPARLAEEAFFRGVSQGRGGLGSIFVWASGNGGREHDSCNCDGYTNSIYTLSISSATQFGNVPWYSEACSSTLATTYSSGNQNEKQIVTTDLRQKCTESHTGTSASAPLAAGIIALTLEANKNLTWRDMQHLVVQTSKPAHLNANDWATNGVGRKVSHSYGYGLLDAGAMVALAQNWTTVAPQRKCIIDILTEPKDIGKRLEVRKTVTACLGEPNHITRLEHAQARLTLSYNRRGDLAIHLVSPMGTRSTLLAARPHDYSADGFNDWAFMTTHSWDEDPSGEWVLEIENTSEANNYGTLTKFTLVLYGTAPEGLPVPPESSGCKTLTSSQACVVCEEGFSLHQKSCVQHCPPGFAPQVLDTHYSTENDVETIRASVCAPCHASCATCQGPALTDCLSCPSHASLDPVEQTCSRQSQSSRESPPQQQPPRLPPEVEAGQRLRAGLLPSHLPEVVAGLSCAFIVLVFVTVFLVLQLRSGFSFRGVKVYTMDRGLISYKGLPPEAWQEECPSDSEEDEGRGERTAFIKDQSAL

B1: HC993 (peptide)
chain: CAGVLAALAAAGNASASA
7.5 min
  furin cleavage Z-score: 1.76
15 min
  furin cleavage Z-score: 0.568 (inactive)
30 min
  furin cleavage Z-score: -0.149 (inactive)

B2: HC2549 (peptide)
chain: CASTPCSAYLAGNASASA
7.5 min
  furin cleavage Z-score: 0.127 (inactive)
15 min
  furin cleavage Z-score: -0.0969 (inactive)
30 min
  furin cleavage Z-score: 0.416 (inactive)

B3: HC150 (peptide)
chain: CAEVVTRTWVAGNASASA
7.5 min
  furin cleavage Z-score: -0.769 (inactive)
15 min
  furin cleavage Z-score: -0.617 (inactive)
30 min
  furin cleavage Z-score: 1.23

B4: HC1706 (peptide)
chain: CAMEMCSQHLAGNASASA
7.5 min
  furin cleavage Z-score: 1.54
15 min
  furin cleavage Z-score: 2.05
30 min
  furin cleavage Z-score: 0.326 (inactive)

B5: FS-1027 (peptide)
chain: CALPDRRRRFAGNASASA
7.5 min
  furin cleavage Z-score: 6.3 (active)
15 min
  furin cleavage Z-score: 8.87 (active)
30 min
  furin cleavage Z-score: 8.99 (active)

B6: HC1155 (peptide)
chain: CASDFKTWLKAGNASASA
7.5 min
  furin cleavage Z-score: -1.27 (inactive)
15 min
  furin cleavage Z-score: -1.41 (inactive)
30 min
  furin cleavage Z-score: -0.384 (inactive)

B7: FS-1788 (peptide)
chain: CARRRRSLPGAGNASASA
7.5 min
  furin cleavage Z-score: 6.91 (active)
15 min
  furin cleavage Z-score: 8.64 (active)
30 min
  furin cleavage Z-score: 6.57 (active)

B8: HC217 (peptide)
chain: CARRRSRNLGAGNASASA
7.5 min
  furin cleavage Z-score: 4.75 (active)
15 min
  furin cleavage Z-score: 6.64 (active)
30 min
  furin cleavage Z-score: 6.07 (active)

B9: FS-2797 (peptide)
chain: CARRRRSLPRAGNASASA
7.5 min
  furin cleavage Z-score: 4.48 (active)
15 min
  furin cleavage Z-score: 5.79 (active)
30 min
  furin cleavage Z-score: 7.11 (active)

B10: FS-2454 (peptide)
chain: CARRRRSLRRAGNASASA
7.5 min
  furin cleavage Z-score: 3.55 (active)
15 min
  furin cleavage Z-score: 3.5 (active)
30 min
  furin cleavage Z-score: 6.12 (active)

B11: HC625 (peptide)
chain: CAIGGHYVQMAGNASASA
7.5 min
  furin cleavage Z-score: 1.06
15 min
  furin cleavage Z-score: 1.02
30 min
  furin cleavage Z-score: -0.429 (inactive)

B12: HC1286 (peptide)
chain: CAVILDSFDPAGNASASA
7.5 min
  furin cleavage Z-score: -0.325 (inactive)
15 min
  furin cleavage Z-score: -0.389 (inactive)
30 min
  furin cleavage Z-score: 1.13

B13: HC2024 (peptide)
chain: CAVVICSMSYAGNASASA
7.5 min
  furin cleavage Z-score: -0.215 (inactive)
15 min
  furin cleavage Z-score: -0.424 (inactive)
30 min
  furin cleavage Z-score: -0.762 (inactive)

B14: HC2388 (peptide)
chain: CAEVPCHRWSAGNASASA
7.5 min
  furin cleavage Z-score: 0.964 (inactive)
15 min
  furin cleavage Z-score: 1.69
30 min
  furin cleavage Z-score: 1.98

B15: HC370 (peptide)
chain: CASWHLNSTAAGNASASA
7.5 min
  furin cleavage Z-score: 0.22 (inactive)
15 min
  furin cleavage Z-score: -0.449 (inactive)
30 min
  furin cleavage Z-score: 0.876 (inactive)

B16: FS-3031 (peptide)
chain: CARPWRDLPEAGNASASA
7.5 min
  furin cleavage Z-score: -1.17 (inactive)
15 min
  furin cleavage Z-score: 0.355 (inactive)
30 min
  furin cleavage Z-score: -0.221 (inactive)

B17: HC2575 (peptide)
chain: CASTPCSAHHAGNASASA
7.5 min
  furin cleavage Z-score: -0.38 (inactive)
15 min
  furin cleavage Z-score: -0.288 (inactive)
30 min
  furin cleavage Z-score: 0.459 (inactive)

B18: HC734 (peptide)
chain: CADSRGSLLSAGNASASA
7.5 min
  furin cleavage Z-score: -0.053 (inactive)
15 min
  furin cleavage Z-score: -0.939 (inactive)
30 min
  furin cleavage Z-score: -0.328 (inactive)

B19: FS-2796 (peptide)
chain: CARRRRSLPEAGNASASA
7.5 min
  furin cleavage Z-score: 9.29 (active)
15 min
  furin cleavage Z-score: 10.5 (active)
30 min
  furin cleavage Z-score: 8.81 (active)

B20: FS-1672 (peptide)
chain: CAKRRRSLHHAGNASASA
7.5 min
  furin cleavage Z-score: 4.3 (active)
15 min
  furin cleavage Z-score: 5.5 (active)
30 min
  furin cleavage Z-score: 6.07 (active)

B21: FS-376 (peptide)
chain: CARRRRSFRRAGNASASA
7.5 min
  furin cleavage Z-score: 5.2 (active)
15 min
  furin cleavage Z-score: 6.31 (active)
30 min
  furin cleavage Z-score: 8.15 (active)

B22: FS-1783 (peptide)
chain: CARRRRCLNGAGNASASA
7.5 min
  furin cleavage Z-score: 5.37 (active)
15 min
  furin cleavage Z-score: 5.63 (active)
30 min
  furin cleavage Z-score: 3.81 (active)

B23: HC1857 (peptide)
chain: CATSPCSGSWAGNASASA
7.5 min
  furin cleavage Z-score: -0.464 (inactive)
15 min
  furin cleavage Z-score: -0.0771 (inactive)
30 min
  furin cleavage Z-score: -1.88 (inactive)

B24: HC2487 (peptide)
chain: CASFPCSAHLAGNASASA
7.5 min
  furin cleavage Z-score: -0.137 (inactive)
15 min
  furin cleavage Z-score: -0.966 (inactive)
30 min
  furin cleavage Z-score: -0.392 (inactive)

B25: FS-2056 (peptide)
chain: CARPLRSSERAGNASASA
7.5 min
  furin cleavage Z-score: -0.31 (inactive)
15 min
  furin cleavage Z-score: -0.454 (inactive)
30 min
  furin cleavage Z-score: -0.848 (inactive)

B26: FS-128 (peptide)
chain: CAGPLRSKRRAGNASASA
7.5 min
  furin cleavage Z-score: 3.54 (active)
15 min
  furin cleavage Z-score: 3.82 (active)
30 min
  furin cleavage Z-score: 0.894 (inactive)

B27: HC192 (peptide)
chain: CAQPIPKARRAGNASASA
7.5 min
  furin cleavage Z-score: -0.161 (inactive)
15 min
  furin cleavage Z-score: 1.41
30 min
  furin cleavage Z-score: -0.434 (inactive)

B28: FS-140 (peptide)
chain: CAQPTRSKRRAGNASASA
7.5 min
  furin cleavage Z-score: 8.89 (active)
15 min
  furin cleavage Z-score: 11.6 (active)
30 min
  furin cleavage Z-score: 8.5 (active)

B29: HC177 (peptide)
chain: CAGVYLLPRRAGNASASA
7.5 min
  furin cleavage Z-score: -0.35 (inactive)
15 min
  furin cleavage Z-score: 0.113 (inactive)
30 min
  furin cleavage Z-score: 0.636 (inactive)

B30: FS-2747 (peptide)
chain: CARPTRPLEVAGNASASA
7.5 min
  furin cleavage Z-score: -0.707 (inactive)
15 min
  furin cleavage Z-score: -0.831 (inactive)
30 min
  furin cleavage Z-score: 0.199 (inactive)

B31: FS-2140 (peptide)
chain: CARFWKSAPPAGNASASA
7.5 min
  furin cleavage Z-score: -0.578 (inactive)
15 min
  furin cleavage Z-score: 0.202 (inactive)
30 min
  furin cleavage Z-score: -1.15 (inactive)

B32: FS-2572 (peptide)
chain: CARLPRSAPPAGNASASA
7.5 min
  furin cleavage Z-score: 5.97 (active)
15 min
  furin cleavage Z-score: 5.41 (active)
30 min
  furin cleavage Z-score: 5.19 (active)

B33: FS-2758 (peptide)
chain: CARQLRSAPPAGNASASA
7.5 min
  furin cleavage Z-score: 3.01
15 min
  furin cleavage Z-score: 4.5 (active)
30 min
  furin cleavage Z-score: 4.16 (active)

B34: HC1346 (peptide)
chain: CAPAPSGCPPAGNASASA
7.5 min
  furin cleavage Z-score: -1.72 (inactive)
15 min
  furin cleavage Z-score: -0.997 (inactive)
30 min
  furin cleavage Z-score: -0.764 (inactive)

B35: FS-3233 (peptide)
chain: CARSFRSVRSAGNASASA
7.5 min
  furin cleavage Z-score: -0.0905 (inactive)
15 min
  furin cleavage Z-score: 1.16
30 min
  furin cleavage Z-score: 1.57

B36: FS-1743 (peptide)
chain: CARLPRGAEAAGNASASA
7.5 min
  furin cleavage Z-score: 3.99 (active)
15 min
  furin cleavage Z-score: 2.77
30 min
  furin cleavage Z-score: 3.19

B37: HC1542 (peptide)
chain: CAMTRYSAPPAGNASASA
7.5 min
  furin cleavage Z-score: 1.05
15 min
  furin cleavage Z-score: -0.0414 (inactive)
30 min
  furin cleavage Z-score: -1.39 (inactive)

B38: HC1225 (peptide)
chain: CARLHRFAPPAGNASASA
7.5 min
  furin cleavage Z-score: -1.52 (inactive)
15 min
  furin cleavage Z-score: 1.01
30 min
  furin cleavage Z-score: 0.153 (inactive)

B39: HC530 (peptide)
chain: CALLISQAEAAGNASASA
7.5 min
  furin cleavage Z-score: -0.545 (inactive)
15 min
  furin cleavage Z-score: -1.15 (inactive)
30 min
  furin cleavage Z-score: -0.368 (inactive)

B40: FS-1263 (peptide)
chain: CARLPRSVRSAGNASASA
7.5 min
  furin cleavage Z-score: 5.43 (active)
15 min
  furin cleavage Z-score: 4.73 (active)
30 min
  furin cleavage Z-score: 4.77 (active)

B41: FS-1782 (peptide)
chain: CARRQRGAEAAGNASASA
7.5 min
  furin cleavage Z-score: 0.38 (inactive)
15 min
  furin cleavage Z-score: -0.365 (inactive)
30 min
  furin cleavage Z-score: 1.17

B42: FS-1738 (peptide)
chain: CARLGRQVDSAGNASASA
7.5 min
  furin cleavage Z-score: 0.0659 (inactive)
15 min
  furin cleavage Z-score: 0.283 (inactive)
30 min
  furin cleavage Z-score: 1.6

B43: HC938 (peptide)
chain: CALEFWEGVFAGNASASA
7.5 min
  furin cleavage Z-score: 0.499 (inactive)
15 min
  furin cleavage Z-score: -0.214 (inactive)
30 min
  furin cleavage Z-score: -0.35 (inactive)

Source: the supplement of paper PMC3545927
